# Most compounds without a hit are left out; they make up all but 6% or so of the library.
# D1 potentiator: enhances dopamine response at the human D1 receptor; HEK293 TREx D1 cells, calcium flux, dopamine EC20 potentiation; AID 504651; 0.036% of 360,000 active; potentiation, % at 10 µM; P21728; in the data active = potentiation above about 30%; also: 0% is about no effect
# D1 ag: human D1 receptor agonism | P21728 | HEK293 T-REx D1 cells, calcium flux, agonist mode | activation, % at 2 µM | 1% of 360,000 active | AID 504660; in the data active = activation above about 30%; also: 0% is about no effect
#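 Inducible HEK293 T-REx D1 cells, force-coupled to calcium signalling, were plated at 4000 cells/well with tetracycline and held overnight at 30 C. After no-wash calcium dye loading, compound-evoked calcium rise over 180 s flagged agonists.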
# D1 antagonist: blocks dopamine activation of the human D1 receptor; HEK293 TREx D1 cells, calcium flux, dopamine EC80; stronger effect = lower value; activity change, negative = inhibition, % at 10 µM; P21728; 3.2% of 360,000 active; in the data active = activity change below about -30%; also: % is scaled to controls: 0 for no effect and ±100 for the full control effect
#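 Tetracycline-induced HEK293 T-REx cells with force-coupled D1 receptor were loaded with a no-wash calcium dye. Compound was added after a 10 s baseline and read kinetically for 180 s; EC80 dopamine was then added and calcium flux followed another 180 s.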
# DRD3 agonist: D3 dopamine receptor (human) agonism | max activation, % | D3R DiscoveRx beta-arrestin cells, luminescence, 90 min | 0.58% of 410,000 active | P35462; in the data active = max activation above about 30%; also: 0% is about no effect
# Target sequence (P35462 whole entry, looked up): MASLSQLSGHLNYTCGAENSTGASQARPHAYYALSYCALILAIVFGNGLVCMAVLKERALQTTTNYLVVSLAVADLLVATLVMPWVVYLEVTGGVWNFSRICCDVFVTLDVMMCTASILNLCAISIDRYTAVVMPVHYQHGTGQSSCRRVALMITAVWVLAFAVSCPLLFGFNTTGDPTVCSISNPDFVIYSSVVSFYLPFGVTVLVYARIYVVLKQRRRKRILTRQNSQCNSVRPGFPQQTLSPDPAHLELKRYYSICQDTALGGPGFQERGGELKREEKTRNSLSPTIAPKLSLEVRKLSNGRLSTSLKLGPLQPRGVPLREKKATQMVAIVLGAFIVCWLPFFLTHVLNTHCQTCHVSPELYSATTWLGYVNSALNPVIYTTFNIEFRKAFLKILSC
#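 Agonist-mode cell screen: cells plated at 1500/well and incubated overnight at 37 °C, then exposed to library compounds for 90 min at 37 °C. Detection reagent was added for 30–60 min at room temperature, and luminescence was read.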
# D3 antag: antagonists of human D3 dopamine receptor; max response, negative = inhibition, %; D3R cells, DiscoveRx beta-arrestin luminescence, antagonist mode; stronger effect = lower value; AID 652054; 2.5% of 360,000 active; in the data active = max response below about -50%; inconclusive = no clear call, values can overlap the other calls; also: % is scaled to controls: 0 for no effect and ±100 for the full control effect
#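 Cells plated overnight at 1500 cells/well, then exposed to library compounds with dopamine controls for 90 minutes at 37 degrees C. DiscoveRx reagent added for 30–60 minutes at room temperature; luminescence read, quantitative HTS format.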
# * marks the source's active call; other numbers are inactive results; ? = inconclusive; / = no result shown.
SMILES,D1 potentiator,D1 ag,D1 antagonist,DRD3 agonist,D3 antag
COc1ccc(C2C(C(=O)c3sc(C)nc3C)=C(O)C(=O)N2CCN2CCOCC2)cc1 (stereo not given),7,-1,-1,-19,?
CN(CCO)c1cc(NCCCN2CCC(Cc3ccccc3)CC2)c2nonc2c1[N+](=O)[O-],-5,2,9,-12,-75*
CCC(C(=O)N1CCOCC1)n1c2ccccc2c2nc(=O)cc(C)n21 (stereo not given),0,1,1,1,-7
CCCc1nc2ccccc2c(C(=O)OCC(=O)NC2CC2)c1CC,/,/,/,3,31
COc1ccc(CN(CCc2ccccc2)Cc2ccccc2)cc1OC,-4,6,-18,-13,-16
Cc1c(C#N)c(NC(=O)CCl)n(Cc2cccs2)c1C,-2,2,5,0,-12
O=C(Cn1c(C(=O)NCc2ccco2)cc2sccc21)c1ccccc1,-8,2,-5,-8,-6
O=C(Cc1c(F)cccc1Cl)Nc1ccon1,-2,3,-10,-3,4
Cc1cc(Cl)ccc1N=c1ssnc1Cl,0,30*,-17,3,?
COc1ccccc1N1CCN(Cc2ccc(C(=O)O)cc2)CC1,2,7,-8,-16,-21
Cc1cn([C@H]2C[C@H](O)[C@@H](CNCC3=Cc4cc(O)ccc4OC3)O2)c(=O)[nH]c1=O,/,/,/,39*,?
Cc1ccc(-n2cnnn2)cc1S(N)(=O)=O,0,3,-4,0,/
CCOc1cc(C(=O)N/N=C/c2ccoc2)cc(OCC)c1OCC,-11,2,4,-16,-70*
OCCNc1nc(-c2ccccc2)nc2ccccc12,-8,4,-35*,-2,1
CN1CCN(c2ccc(Cl)cc2NC(=O)c2cccc(S(=O)(=O)N(C)C)c2)CC1,0,41*,-4,6,14
C=CCN1C=CC(=CC=C(C#N)C#N)C=C1,-10,96*,-16,3,12
CC[C@H](C)[C@@H](CO)NC(=O)[C@H]1O[C@@H](n2ccc(=O)[nH]c2=O)[C@H](O)[C@@H]1O,/,/,/,-15,-105*
CCCCNC(=O)c1ccc2c(=O)n(-c3ccccc3)c(=O)[nH]c2c1,-2,1,-64*,1,/
CCc1cccc(N2C(=O)CS(=O)(=O)C23C(=O)N(Cc2ccccc2)c2ccc(C)cc23)c1 (stereo not given),0,4,0,-2,/
Cc1cccnc1CCNCc1c(C(=O)N2C[C@@H](C)O[C@@H](C)C2)nc2ccc(Cl)cn12,-5,2,5,-10,-63*
CC(CCc1ccccc1)NC(=O)Cn1c(=O)nc(-c2ccccc2)c2cc(Cl)ccc21 (stereo not given),0,1,7,6,/
Cc1nc(NCc2ccc3c(c2)OCO3)c2oc3ccccc3c2n1,-7,4,-6,8,10
Clc1ccc(CNCCC2=CCCCC2)cc1,4,3,2,-53,-71*
Cc1cccc(C)c1OCC(=O)Nc1nc(-c2ccc(Br)cc2)ns1,2,0,-15,10,/
CCc1nc(SCC(=O)N2CCOCC2)c2c(=O)n(C)c(=O)n(C)c2n1,0,4,-4,-2,2
SMILES,D1 potentiator,D1 ag,D1 antagonist,DRD3 agonist,D3 antag
COc1ccccc1CNS(=O)(=O)c1cc(-c2cc(C)no2)ccc1C(C)C,-6,18,-38*,-4,-3
Cc1c(C)n(Cc2ccc(Cl)cc2)c2ccc(C(=O)NCCN3CCOCC3)cc12,-12,5,-38*,-2,-24
CC(=O)NC1(C2CCCCC2=O)CCCCC1 (stereo not given),-2,2,-22,-1,-65*
CCOc1c(Br)cc(C2CC(=O)Nc3cc4c(cc32)OCO4)cc1OC (stereo not given),5,-1,7,-2,/
Cc1ccc(C)c(N2CCN(C(=O)c3ccc(CS(=O)(=O)c4ccccc4C)o3)CC2)c1,-5,1,5,75*,29
COc1ccc(-c2cc(=O)oc3cc(OCc4nn[nH]n4)ccc23)cc1,2,2,19,-5,-53*
Clc1ccccc1N1CCN(Cc2ccc(Br)o2)CC1,/,/,/,-31,-60*
CSc1ccc(/C=N/NC(=O)CN2CCN(Cc3ccccc3)CC2)cc1,-3,1,-1,-23,9
COc1ccc(/C=C2\CCc3ccccc3C2=O)cc1Cn1cccn1,-9,18,-49*,0,-11
COC(=O)CSc1nc(N2CCOCC2)c2c(c1C#N)CC(C)(C)OC2,-1,1,-11,-8,14
CN1CCN(C(=O)c2ccc(COc3cc(Cl)ccc3Cl)o2)CC1,-6,4,11,-17,-23
COc1ccc(N2CCN(C(=O)COC(=O)CCOc3ccc(C)cc3)CC2)cc1,-10,11,-31*,1,-5
Cc1ccc(Nc2nc(NCCO)c3ccccc3n2)cc1C,-11,13,-38*,10,5
CCc1ccc(N2CCN(CCNC(=O)Nc3ccc(OC)cc3)CC2)cc1,16,2,3,1,8
CNC(C)CCC=C(C)C (stereo not given),/,/,/,-20,/
CCc1ccccc1Nc1ncnc2ccccc12,-8,7,-60*,0,58
COc1ccc(CCCN2CCC(CN3C(=S)NC[C@@H]3Cc3ccccc3)CC2)cc1OC,/,/,/,-57,-55*
COc1ccc(C(=O)c2ccc(Br)cc2)c2ccccc12,-6,0,-40*,-5,4
Cc1cc(OCC(=O)Nc2ccncc2)ccc1Br,-2,13,-32*,-3,21
N#Cc1c(NC(=O)CN2C(=O)c3ccccc3C2=O)oc(-c2ccccc2)c1-c1ccccc1,/,/,/,-17,?
CC(NC(=O)c1ccccc1)c1ccc(F)cc1 (stereo not given),-1,0,4,1,2
CC(C)CCOc1ccc(C2(C)NC(=O)NC2=O)cc1 (stereo not given),0,10,-10,4,4
CCCCn1cc(C(=O)c2cc(Br)ccc2O)cc(C#N)c1=O,-9,31*,-21,4,26
CSc1ccc(CCNC(=O)c2ccc(-c3nc(COc4ccccc4)c(C)o3)cc2)cc1,0,0,-63*,6,/
N=C1/C(=C\c2ccc(-c3cccc(Cl)c3)o2)C(=O)N=C2SC=C(c3ccccc3)N12,5,0,5,-7,-12
CCOc1cc(NS(=O)(=O)c2ccccc2)c(OCC)cc1NC(=O)c1ccco1,-3,5,5,0,-51*
CC(C)(C)NC(=O)C(OC(=O)c1ccco1)c1ccccc1F (stereo not given),-3,-1,-38*,1,18
COc1ccc(/C=N/NC(=O)CN2CCCc3ccccc32)c(OC)c1,-5,2,-2,-3,0
